Laboratory results: PubChem BioAssay AID504332 (National Center for Advancing Translational Sciences (NCATS), 2011)
In all, about 350,000 compounds went through this assay and about 31,000 (8.9%) were called active. Roughly 15% stayed inconclusive and do not appear here. Calls come from the whole dose curve; as a rule, active = well fitted inhibition curve with a large enough effect; inconclusive = small, poorly fitted or top-dose-only effect; inactive = no such curve, though single readings can be large or run the other way. The sample as a whole holds a higher share of actives than the screen did.

molecular target: Histone-lysine N-methyltransferase EHMT2 (Homo sapiens) (UniProt Q96KQ7); assay: qHTS Assay for Inhibitors of Histone Lysine Methyltransferase G9a; settings: G9a H3K9 monomethylation, AlphaScreen, 2 h; series mostly up to 59 µM; activity, negative = inhibition: at the top concentration; note: nearly all actives have a fitted effect of over 75% in size
Sequence (Q96KQ7 913-1193 limits assumed): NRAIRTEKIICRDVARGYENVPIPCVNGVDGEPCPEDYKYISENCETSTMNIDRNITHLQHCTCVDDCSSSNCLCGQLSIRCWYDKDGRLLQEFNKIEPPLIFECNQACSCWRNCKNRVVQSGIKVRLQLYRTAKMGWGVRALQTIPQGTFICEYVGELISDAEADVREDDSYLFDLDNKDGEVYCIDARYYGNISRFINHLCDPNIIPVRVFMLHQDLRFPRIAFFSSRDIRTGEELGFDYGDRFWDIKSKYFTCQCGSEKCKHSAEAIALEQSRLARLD
Method in brief: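 AlphaScreen detection with an anti-monomethyl H3K9 antibody quantified product after a 2 h room-temperature reaction containing 500 nM biotinylated H3K9 peptide, 20 µM SAM and 20 nM enzyme, which had been preincubated 15 min with compound.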
% is set by controls: 0 for no effect and ±100 for the full control effect; potency is the fitted concentration of half-maximal effect.

activity, negative = inhibition, inactive:
N#C/C(=C\c1ccccc1C(F)(F)F)C(=O)Nc1ccccc1F 7.49%
Cc1ccc(N2C(=O)CC(N3CCSCC3)C2=O)c(C)c1 (stereo not drawn) -5.6% [at 102 µM]
COc1ccc(N(CCC(=O)NCCc2ccccc2)S(=O)(=O)c2ccc(C)cc2C)cc1 12.2% [at 12.7 µM]
CCOc1ccccc1NC(=O)COc1ccc(S(=O)(=O)N2CCCC2)cc1 32.9% [at 102 µM]
COCCN(C(=O)COC(=O)Cc1cccc(OC)c1)c1c(N)n(Cc2ccccc2)c(=O)[nH]c1=O -40.6% [at 102 µM]
COc1ccccc1C1C(C(=O)N2CCCCC2)=C(C)Nc2nc3ccccc3n21 (stereo not drawn) -8.15%
CC1(C)CC(=O)C(C=NCCN2CCN(C(=S)Nc3cccc(Cl)c3)CC2)=C(O)C1 -2.18% [at 0.501 µM]
O=C(Nc1cccc(C(F)(F)F)c1)c1cc(Br)cc(Br)c1O -37% [at 12.7 µM]
COc1cccc(C2=CC(=O)C[C@H](c3ccc(OC)c(OC)c3)C2)c1 -2.09% [at 2.33 µM]
CCc1ccc(NC(=O)c2cnc3c(-c4ccccc4)c(C)nn3c2C)cc1 4.34%
CSCCC(NC(=O)c1ccco1)C(=O)Nc1cc(C)ccn1 (stereo not drawn) -23.1% [at 102 µM]
CCOC(=O)c1c(C)[nH]c(C(=O)OCC(=O)c2ccc(OC)cc2OC)c1C 4.02% [at 0.501 µM]
COc1ccc(OC)c(NC(=O)CN2CCCN(Cc3cc(C)ccc3C)S2(=O)=O)c1 0.769%
COc1ccc(C)cc1NC(=O)COCc1cc(-c2cccs2)on1 8.56%
CCOc1ccc(NC(=O)Nc2cc(C)ccc2OC)cc1 28.6%
COc1cccc(NC(=O)CN(C)CC(=O)Nc2ccc3c(c2)CCC3)c1 -6.51% [at 102 µM]
CCOC(=O)c1cc2c(=O)n3ccccc3nc2n(CCCOC)c1=NC(=O)C(C)Oc1ccccc1 (stereo not drawn) 6.36%
c1ccc(-c2oc3ncnc(N4CCOCC4)c3c2-c2ccccc2)cc1 -7.86% [at 12.7 µM]
Cc1cc(NS(=O)(=O)c2ccc3oc(=O)c4ncn(C)c4c3c2)ccc1Br 10.1%
O=C(NC1CCCC1)c1cc(-c2ccccc2)on1 7.25% [at 102 µM]
COc1ccc(OCc2ccc(-c3nc(C#N)c(N4CCN(c5ccccc5)CC4)o3)o2)cc1 -29%
CCNC(=O)CSc1nc(-c2ccccc2)cs1 -2.39% [at 102 µM]
CCCCCCCNC(=O)C1(CC2CC(c3cccc(Br)c3)=NO2)CCN(C(=O)c2cc(OCC)c(OCC)c(OCC)c2)CC1 (stereo not drawn) -31.9% [at 2.33 µM]
O=C(c1ccccn1)c1ncc(C(F)(F)F)cc1Cl 22.6% [at 102 µM]
O=C(NC(=O)c1ccccc1)NC(=O)c1ccccc1 -6.69%
O=C(Nc1ccc(C(F)(F)F)cc1)c1cccc(-n2cnnn2)c1 -33%
O=C(CSc1ncc(CO)n1Cc1ccc(Cl)cc1)NCc1ccc(F)cc1 4.32%
CCc1cnc2c(c1SCC(=O)c1ccccc1)c(=O)n(C)c(=O)n2C -0.675%
N=C1/C(=C/c2cccn2-c2cccc([N+](=O)[O-])c2)C(=O)N=C2SC=CN12 29.7% [at 102 µM]
CCOc1cc(N2CCOCC2)c(OCC)cc1NC(=O)COc1cccc2cccnc12 16.3%
Cc1cc(=O)[nH]c(SCC(=O)N2c3ccccc3CC2C)n1 (stereo not drawn) -1.7% [at 12.7 µM]
Cc1cccc(-n2ncc(C(=O)N3CCc4ccccc4C3)c2C2CCN(C(=O)OC(C)(C)C)CC2)c1 -1.5%
COc1ccc(-c2nc3c4ccccc4n(CC(=O)Nc4ccc(C(C)=O)cc4)c(=O)n3n2)cc1 -0.383%
CC(C)(C)c1ccc(C(=O)NCC(c2ccc(Cl)cc2)N2CCOCC2)cc1 (stereo not drawn) -35.7%
COC(=O)C1=C(C)N(c2ccc(Br)cc2)C(=O)/C1=C\c1ccco1 -24.3%
Cc1ccc(C)c(OCCC(=O)OCC(=O)NC(=O)NCc2ccccc2)c1 -14% [at 102 µM]
COc1ccccc1CSc1nc2ccccc2[nH]1 13.9%
CCOC(=O)C1(Cc2ccccc2C)CCCN(C(=O)c2ccc(COC)o2)C1 (stereo not drawn) -36.1% [at 102 µM]
COC(=O)C1=NN(c2ccccc2)C2C(=O)N(c3ccccc3OC)C(=O)C12 (stereo not drawn) -8.07%
Cc1c(C=O)c2ccccc2n1CCOc1ccccc1 45.3% [at 102 µM]
Cc1nc2ccn(Cc3cccnc3)c(=O)c2cc1C(=O)N1CCN(c2ccccc2F)CC1 7.35%
CCOC(=O)c1cc(C(C)C)sc1NC(=O)COC(=O)c1nccnc1N -18.5% [at 0.501 µM]
COc1ccc(Cl)cc1C(=O)NNC(=S)NC1CCCC1 16.1% [at 102 µM]
Cc1ccc(OC(=O)CCC(=O)Nc2ccc(Br)cc2)cc1 4.61%
COCC1CCN(C(=O)c2ccc3oc(Cc4ccccc4)nc3c2)C1 (stereo not drawn) -80% [at 102 µM]

Potency, active:
Cc1ccc(C(=O)Nc2sc(Cc3ccc4c(c3)OCO4)c(C)c2C(N)=O)cc1 50.1 µM
COc1ccc(S(=O)(=O)NCC(c2ccc(N(C)C)cc2)N2CCc3ccccc32)cc1OC (stereo not drawn) 14.1 µM
COc1ccc(/C=C/C(=O)NC(=S)N2CCCC(C(N)=O)C2)cc1 (stereo not drawn) 79.4 µM
COc1cccc(NC(C)=[N+](C)CCNS(=O)(=O)c2ccc(Cl)cc2)c1 15.8 µM
Cc1cc(-c2n[nH]c(=S)n2/N=C/C(Br)=C/c2ccccc2)n[nH]1 6.31 µM
Cc1cc(C#N)c(SCC(N)=O)nc1-c1ccc(F)cc1 12.6 µM
CC1CN(C(=S)SCC(=O)c2ccccc2)CC(C)O1 (stereo not drawn) 1.78 µM
CCOC(=O)c1c(NC(=O)CSc2cn(CC)c3ccccc23)sc2c1CCC2 56.2 µM
O=C(COC(=O)c1ccccc1F)Nc1cc(S(=O)(=O)N2CCOCC2)ccc1N1CCCC1 35.5 µM
O=P(O)(CP(=O)(c1ccccc1)c1ccccc1)c1ccccc1O 50.1 µM
Cc1cccc(NC(=S)NCc2ccc3[nH]c4c(c3c2)CCCC4)c1 39.8 µM
COc1cc(NC(=S)NCc2ccc(S(N)(=O)=O)cc2)cc(OC)c1 17.8 µM
COc1ccc(N2CCN(S(=O)(=O)CCNC(=O)C34CC5CC(CC(C5)C3)C4)CC2)cc1 44.7 µM
